Measurements: PubChem BioAssay (EPA / NIEHS)
Records with an inconclusive call do not appear. Activity calls are given as the source filed them. Rule for the calls, unless noted: active = hit-call score of the fitted dose curve at least 0.9, where 1 is the maximum; inconclusive = response in the unintended direction; inactive = score below 0.9.

How the values were obtained:
[1] = CCTE_Simmons_CellTiterGLO_HEK293T: Viability Assessment in CCTE's Assays for Thyroperoxidase (TPO) Inhibition, Simmons Lab (AID 2283665);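 for AC50: cells exposed to compound for 24 h before readout; actives reduce ATP signal below DMSO vehicle meaning cytotoxicity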
How it was run: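 Cytotoxicity counter-screen: human HEK293T cells in low-serum (1% FBS) medium receive test chemical, 5 nM to 87.5 uM final, for 24 h; ATP is quantified by luciferase luminescence.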

[2] = read-out: alkyl and aryl transferase (GSTA2), GSTA2 (gene 2939); test: CLD_GSTA2_6hr: CellzDirect (CLD) Gene Expression Assay for alkyl and aryl transferase (GSTA2) at 6 hours (AID 2283666)
How it was run: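 Primary human hepatocytes from two donor preparations were dosed daily with fresh compound at multiple concentrations, 0.2% DMSO vehicle. GSTA2 mRNA was measured at 6 hours by qNPA chemiluminescence; induction fitted relative to DMSO, with cytotoxicity flagged morphologically.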

[3] = read-out: xenobiotic metabolism (CYP1A1), CYP1A1 (gene 1543); test: CLD_CYP1A1_24hr: CellzDirect (CLD) Gene Expression Assay for xenobiotic metabolism (CYP1A1) at 24 hours (AID 2283673);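 note: CYP1A1 mRNA level by quantitative nuclease protection with chemiluminescence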
How it was run: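 Primary human hepatocytes dosed daily with fresh solutions in 0.2% DMSO vehicle. mRNA measured at 24 h by quantitative nuclease protection assay with chemiluminescence; gain-of-signal fit versus DMSO, with morphology-based cytotoxicity flags.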

[4] = read-out: ABC Transporter (ABCB11), ABCB11 (gene 8647); test: CLD_ABCB11_24hr: CellzDirect (CLD) Gene Expression Assay for ABC Transporter (ABCB11) at 24 hours (AID 2283674; active = hit-call score of the fitted dose curve at least 0.9, where 1 is the maximum; inactive = score below 0.9)
How it was run: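 Primary human hepatocytes were dosed daily for two days, with 0.2% DMSO vehicle. ABCB11 mRNA induction was measured at 24 hours by quantitative nuclease protection assay with chemiluminescence. Gain of signal was fitted relative to DMSO.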

[5] = read-out: Cytochrome P450 2B6 (Homo sapiens) (UniProt P20813); test: CLD_CYP2B6_6hr: CellzDirect (CLD) Gene Expression Assay for xenobiotic metabolism (CYP2B6) at 6 hours (AID 2283677);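 note: actives raise CYP2B6 transcript above DMSO baseline so AC50 marks an inducer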
How it was run: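 Primary human hepatocytes dosed with chemicals at multiple concentrations, vehicle 0.2% DMSO; CYP2B6 mRNA induction measured 6 h after dosing by quantitative nuclease protection assay with chemiluminescence, gain of signal fitted relative to DMSO.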

[6] = CCTE_Padilla_ZF_144hpf_TERATOSCORE: (Legacy) CCTE's 144 Hour Post-fertilization zebrafish Assay Teratoscore, Padilla Lab (AID 2283679; active = hit-call score of the fitted dose curve at least 0.9, where 1 is the maximum; inactive = score below 0.9;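 for AC50: zebrafish embryos with chorions exposed by immersion from 6-8 hpf to 5 dpf with daily renewal; teratogenicity score from eye scoring of death hatching and malformations at 144 hpf; higher score means more developmental defects relative to DMSO baseline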)
How it was run: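 Larvae scored by eye at 144 hpf for death, hatching and malformations after a day in clean Hanks'. Before that, daily-renewed exposure at 80 uM (0.4% DMSO, 26C) from roughly 6-8 hpf through 5 dpf, 4 embryos per chemical.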

[7] = read-out: Cytochrome P450 3A4 (Homo sapiens) (UniProt P08684); test: CLD_CYP3A4_6hr: CellzDirect (CLD) Gene Expression Assay for xenobiotic metabolism (CYP3A4) at 6 hours (AID 2283680)
How it was run: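 Primary human hepatocytes (two donor preparations) dosed; CYP3A4 mRNA harvested at 6 h and quantified by qNPA chemiluminescence. Gain of signal fitted against 0.2% DMSO vehicle; cytotoxicity flagged by phase-contrast morphology.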

[8] = read-out: HMG-CoA synthase (HMGCS2), HMGCS2 (gene 3158); test: CLD_HMGCS2_6hr: CellzDirect (CLD) Gene Expression Assay for HMG-CoA synthase (HMGCS2) at 6 hours (AID 2283682);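 note: actives raise HMGCS2 transcript above the 0.2% DMSO vehicle baseline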
How it was run: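 Primary human hepatocytes dosed daily with fresh chemical, 0.2% DMSO vehicle; HMGCS2 mRNA measured at 6 h by qNPA chemiluminescence. Gain of signal fitted against DMSO; cytotoxicity flagged from phase-contrast morphology.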

[9] = read-out: ABC Transporter (ABCB1), ABCB1 (gene 5243); test: CLD_ABCB1_24hr: CellzDirect (CLD) Gene Expression Assay for ABC Transporter (ABCB1) at 24 hours (AID 2283684)
How it was run: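 Primary human hepatocytes, two donor preparations, dosed daily with fresh solutions; vehicle 0.2% DMSO; harvested at 24 h. ABCB1 mRNA measured by quantitative nuclease protection assay (chemiluminescence); morphology-based cytotoxicity annotated.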

[10] = read-out: Cytochrome P450 2C19 (Homo sapiens) (UniProt P33261); test: CLD_CYP2C19_24hr: CellzDirect (CLD) Gene Expression Assay for xenobiotic metabolism (CYP2C19) at 24 hours (AID 2283687);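 note: activity means mRNA induction above DMSO vehicle baseline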
How it was run: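 Primary human hepatocytes (two donor preparations) dosed daily with fresh test chemical in 0.2% DMSO vehicle; CYP2C19 mRNA induction measured at 24 h by quantitative nuclease protection assay with chemiluminescence, fitted for gain of signal versus DMSO.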

[11] = read-out: Glyceraldehyde-3-phosphate dehydrogenase (Homo sapiens) (UniProt P04406); test: CLD_GAPDH_24hr: CellzDirect (CLD) Gene Expression Assay for Baseline Control (Glyceraldehyde 3-phosphate dehydrogenase) at 24 hours (AID 2283692)
How it was run: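 Primary human hepatocytes (two donor preparations) dosed daily for two days, 0.2% DMSO vehicle; GAPDH mRNA measured at 24 h by qNPA chemiluminescence as a background control, gain-of-signal fitted against DMSO.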

[12] = read-out: sulfotransferase (SULT2A), SULT2A1 (gene 6822); test: CLD_SULT2A_24hr: CellzDirect (CLD) Gene Expression Assay for sulfotransferase (SULT2A) at 24 hours (AID 2283694)
How it was run: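 Primary human hepatocytes from two donor preparations were dosed daily with fresh solutions, vehicle 0.2% DMSO. At 24 h, lysates went to quantitative nuclease protection (qNPA) with S1 digestion and chemiluminescent readout. Cytotoxicity was annotated from phase-contrast morphology.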

[13] = Tanguay_ZF_120hpf_TR_legacy: (Legacy) Oregon State University Tanguay Lab 120 Hour Post-fertilization zebrafish Assay for Touch Response (AID 2283667)
How it was run: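 Tropical 5D wild-type zebrafish embryos statically exposed to 120 hpf at 28°C, sealed and dark-covered, 0.64% DMSO final; touch response scored as present/absent by brightfield microscopy at 120 hpf. Trimethyltin chloride 5 uM positive control; dead embryos not scored.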

[14] = read-out: Cytochrome P450 (CYP24A1_1), CYP24A1 (gene 1591); test: LTEA_HepaRG_CYP24A1_1: Life Technologies and Expression Analysis (LTEA) Assay for Cytochrome P450 (CYP24A1_1) using HepaRG (AID 2283671; active = hit-call score of the fitted dose curve at least 0.9, where 1 is the maximum; inactive = score below 0.9); settings: mRNA level, 48 h; actives raise or lower the signal
How it was run: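 Differentiated human HepaRG cells in serum-free induction medium, exposed 48 h in duplicate to eight half-log concentrations from 100 uM top, 0.5% DMSO. Transcript measured by TaqMan qRT-PCR, normalised to ACTB, GAPDH, POLR2A; bidirectional fitting versus DMSO.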

[15] = read-out: organic anion transporter (SLCO1B1), SLCO1B1 (gene 10599); test: CLD_SLCO1B1_6hr: CellzDirect (CLD) Gene Expression Assay for organic anion transporter (SLCO1B1) at 6 hours (AID 2283668);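 note: active means mRNA induction above DMSO baseline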
How it was run: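 Primary human hepatocytes dosed daily with test chemicals (multiple concentrations) in 0.2% DMSO vehicle; harvested at 6 h. SLCO1B1 mRNA quantified by qNPA chemiluminescence, fitted as gain-of-signal versus DMSO; cytotoxicity from phase-contrast morphology flagged alongside.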

[16] = read-out: Glyceraldehyde-3-phosphate dehydrogenase (Homo sapiens) (UniProt P04406); test: CLD_GAPDH_6hr: CellzDirect (CLD) Gene Expression Assay for Baseline Control (Glyceraldehyde 3-phosphate dehydrogenase) at 6 hours (AID 2283681);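 note: active means increased signal relative to DMSO vehicle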
How it was run: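 Primary human hepatocytes from two donor preparations, dosed at multiple concentrations with 0.2% DMSO vehicle; GAPDH mRNA measured 6 h after dosing by chemiluminescent quantitative nuclease protection assay (qNPA) on denatured lysates. Serves as background control; cytotoxicity annotated by morphology.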

[17] = read-out: Cytochrome P450 2C9 (Homo sapiens) (UniProt P11712); test: CLD_CYP2C9_24hr: CellzDirect (CLD) Gene Expression Assay for xenobiotic metabolism (CYP2C9) at 24 hours (AID 2283688)
How it was run: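 Primary human hepatocytes from two donor preparations, dosed daily for two days at multiple concentrations; vehicle 0.2% DMSO. CYP2C9 mRNA induction at 24 h measured by qNPA chemiluminescence relative to DMSO; cytotoxicity annotated from morphology.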

[18] = read-out: Cytochrome P450 3A4 (Homo sapiens) (UniProt P08684); test: CLD_CYP3A4_24hr: CellzDirect (CLD) Gene Expression Assay for xenobiotic metabolism (CYP3A4) at 24 hours (AID 2283689)
How it was run: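 Primary human hepatocytes from two donors dosed daily with fresh compound for two days, 0.2% DMSO vehicle. CYP3A4 mRNA at 24 hr by qNPA chemiluminescence; gain-of-signal fit versus DMSO, cytotoxicity flagged by morphology.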

[19] = read-out: glucuronosyltransferase (UGT1A1), UGT1A1 (gene 54658); test: CLD_UGT1A1_24hr: CellzDirect (CLD) Gene Expression Assay for glucuronosyltransferase (UGT1A1) at 24 hours (AID 2283696)
How it was run: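 Primary human hepatocytes from two donor preparations were dosed (0.2% DMSO vehicle) and harvested at 24 h; UGT1A1 mRNA induction was quantified by chemiluminescent qNPA, fitted as gain relative to DMSO.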

[20] = read-out: glucuronosyltransferase (UGT1A1), UGT1A1 (gene 54658); test: CLD_UGT1A1_6hr: CellzDirect (CLD) Gene Expression Assay for glucuronosyltransferase (UGT1A1) at 6 hours (AID 2283672)
How it was run: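 Primary human hepatocytes from two donor preparations, dosed with fresh solutions in 0.2% DMSO, harvested at 6 h. UGT1A1 mRNA measured by qNPA chemiluminescence; induction fitted upward versus DMSO.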

Measured: AC50

Cytochrome P450 2C19 (Homo sapiens), sequence (P33261 whole entry, looked up): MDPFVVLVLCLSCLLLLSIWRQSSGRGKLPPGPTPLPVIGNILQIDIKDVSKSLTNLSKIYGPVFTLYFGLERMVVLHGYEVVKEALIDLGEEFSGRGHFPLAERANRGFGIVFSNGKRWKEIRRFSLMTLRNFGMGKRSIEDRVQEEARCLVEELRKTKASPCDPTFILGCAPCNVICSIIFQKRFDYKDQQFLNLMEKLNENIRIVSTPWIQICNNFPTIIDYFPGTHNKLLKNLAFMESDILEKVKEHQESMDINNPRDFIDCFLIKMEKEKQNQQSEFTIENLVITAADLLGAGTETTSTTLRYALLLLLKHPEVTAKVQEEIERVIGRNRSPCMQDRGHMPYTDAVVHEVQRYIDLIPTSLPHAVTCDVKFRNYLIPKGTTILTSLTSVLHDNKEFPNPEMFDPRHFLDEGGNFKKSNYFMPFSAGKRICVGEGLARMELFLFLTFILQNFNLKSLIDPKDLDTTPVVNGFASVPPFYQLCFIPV
Cytochrome P450 3A4 (Homo sapiens), sequence (P08684 whole entry, looked up): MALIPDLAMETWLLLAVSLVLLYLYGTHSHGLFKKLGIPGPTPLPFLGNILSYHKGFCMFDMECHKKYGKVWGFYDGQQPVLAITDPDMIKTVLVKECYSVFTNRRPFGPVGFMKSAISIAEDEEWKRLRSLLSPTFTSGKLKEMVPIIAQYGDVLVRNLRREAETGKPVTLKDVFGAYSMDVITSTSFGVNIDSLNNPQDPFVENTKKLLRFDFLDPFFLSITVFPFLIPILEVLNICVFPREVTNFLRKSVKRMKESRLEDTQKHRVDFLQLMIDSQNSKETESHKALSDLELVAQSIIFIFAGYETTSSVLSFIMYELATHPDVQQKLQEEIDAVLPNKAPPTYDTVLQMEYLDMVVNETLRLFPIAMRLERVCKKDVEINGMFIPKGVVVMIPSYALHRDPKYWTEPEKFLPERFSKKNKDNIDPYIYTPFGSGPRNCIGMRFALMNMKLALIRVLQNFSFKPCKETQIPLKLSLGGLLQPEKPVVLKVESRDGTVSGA
Glyceraldehyde-3-phosphate dehydrogenase (Homo sapiens), sequence (P04406 whole entry, looked up): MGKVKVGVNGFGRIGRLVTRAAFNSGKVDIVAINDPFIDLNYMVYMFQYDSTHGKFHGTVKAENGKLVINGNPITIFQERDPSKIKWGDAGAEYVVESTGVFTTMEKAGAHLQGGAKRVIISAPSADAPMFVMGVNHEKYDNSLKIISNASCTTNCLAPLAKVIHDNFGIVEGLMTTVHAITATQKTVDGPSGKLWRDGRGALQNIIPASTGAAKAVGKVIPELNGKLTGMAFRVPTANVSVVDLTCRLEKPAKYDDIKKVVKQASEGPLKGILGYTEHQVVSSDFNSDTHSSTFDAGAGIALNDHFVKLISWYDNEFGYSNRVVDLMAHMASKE

Oc1ccc(C(c2ccc(O)cc2)C(Cl)(Cl)Cl)cc1
inactive: [2] | [3] | [4] | [5] | [7] | [8] | [9] | [10] | [11] | [12]
active: [1] 28.8 µM | [6] 17.1 µM

CN(C)C(=O)Nc1ccc(Cl)c(Cl)c1
inactive: [2] | [13] | [14] | [6] | [7] | [8] | [12]
active: [3] 4.24 µM | [5] 4.6 µM

COc1c(Cl)ccc(Cl)c1C(=O)O
not listed: [1] | [4] | [5] | [11] | [14] | [19] | [20]
inactive: all other assays above

N#CSCSc1nc2ccccc2s1
active: [1] 9.18 µM | [3] 4.74 µM | [6] 0.651 µM | [8] 7.13 µM
inactive: [2] | [13] | [14] | [4] | [9] | [18] | [11] | [12]

Cc1nn(C)c(Oc2ccccc2)c1C=NOCc1ccc(C(=O)OC(C)(C)C)cc1
active: [4] 36.8 µM | [6] 0.213 µM
inactive: [2] | [13] | [3] | [7] | [16] | [9] | [10] | [18] | [12]

CCOC(=O)C(C)Oc1ccc(Oc2nc3ccc(Cl)cc3o2)cc1 (stereo not drawn)
active: [6] 2.06 µM
not listed: [4] | [7] | [11] | [14] | [17] | [19] | [20]
inactive: all other assays above

c1ccc(Nc2ccccc2)cc1
active: [1] 89.8 µM | [5] 9.66 µM | [6] 64 µM
not listed: [9] | [11] | [14] | [16] | [19] | [20]
inactive: all other assays above

CCN(CC)C(=O)c1cccc(C)c1
inactive: [2] | [13] | [15] | [6] | [8] | [9] | [10] | [19]
active: [5] 2.38 µM

O=C(c1ccc(O)cc1O)c1ccc(O)cc1O
active: [6] 95.2 µM
inactive: [1]

CCN(Cc1c(F)cccc1Cl)c1c([N+](=O)[O-])cc(C(F)(F)F)cc1[N+](=O)[O-]
active: [3] 0.786 µM | [5] 0.419 µM | [6] 0.00783 µM | [7] 1.9 µM | [18] 1.45 µM
inactive: [2] | [13] | [20]

C=CCOC(Cn1ccnc1)c1ccc(Cl)cc1Cl (stereo not drawn)
active: [3] 1.07 µM | [5] 0.0186 µM | [6] 2.91 µM
inactive: [2] | [13] | [15] | [16] | [8] | [9]

COCCO
inactive: [2] | [13] | [14] | [4] | [6] | [7] | [16] | [9] | [17] | [11] | [12]

CCCOC(=O)c1ccc(C(=O)OCCC)nc1
active: [6] 1.7 µM
not listed: [2] | [3] | [5] | [7] | [14] | [18] | [19] | [20]
inactive: all other assays above

N[C@@H](Cc1cc(I)c(Oc2ccc(O)c(I)c2)c(I)c1)C(=O)O
active: [1] 43.8 µM | [13] 7.63 µM | [6] 0.331 µM
